Laboratory results taken from PubChem BioAssay AID2315 (National Center for Advancing Translational Sciences (NCATS), 2010).
In all, about 290,000 compounds went through this assay and about 27,000 (9.3%) were called active. No stated cut-off is given here; in the data, active means inhibition mostly above about 28% (no sharp cut-off); inactive means mostly below about 43%. This excerpt belongs to a sample that is enriched for actives.

experiment: A qHTS for Small Molecule Inhibitors of Shiga Toxin; details: Vero cells, Shiga toxin protein synthesis inhibition reporter; at 38.7 µM, active compounds read high; further: 0% is about no effect

SMILES	inhibition
COc1ccc(-c2onc3ccc(C(C)=O)cc23)cc1	-4.4% (inactive)
FC(F)(F)c1cnc(Oc2ccccc2-c2nnc(-c3ccc(Cl)cc3)o2)c(Cl)c1	5.98% (inactive)
COc1ccc(Nc2nc(NCc3ccco3)nc(N/N=C/c3ccccc3Cl)n2)cc1	7.02% (inactive)
CCOC(=O)Cn1c(=O)sc2cccc(Cl)c21	-13.7% (inactive)
CCCCN(C)CCCNC(=O)c1cc(-c2cccs2)nc2ccccc12	-4.77% (inactive)
Nc1nc(SCC(=O)Nc2ccc(Cl)cc2C(F)(F)F)n[nH]1	-27.1% (inactive)
COc1ccccc1N1CCN(C(=O)CSc2ncnc3c2cnn3-c2ccc(C)c(C)c2)CC1	66.7% (active)
Cc1cccc(OCC(=O)NCCCNC(=O)c2ccccn2)c1	-11.4% (inactive)
COc1ccc(C2/C=C\CN(C(=O)c3ccc(C)cc3)C(Cc3ccccc3)C(=O)N2Cc2ccc(F)cc2)cc1 (stereo not given)	16.3% (inactive)
O=C(CC1NCCNC1=O)Nc1cc(Cl)cc(Cl)c1 (stereo not given)	-12.8% (inactive)
O=C(CC1CCCCC1)NCc1ccc(F)cc1	61.1% (active)
CCC1C(=O)c2ccccc2N(C)C1=O (stereo not given)	-0.747% (inactive)
O=C(NCc1ccccc1)C(c1cccnc1)N(C(=O)c1csnn1)c1ccc(F)cc1 (stereo not given)	1.7% (inactive)
COCc1c(C(=O)N/N=C\c2cccnc2)nnn1-c1nonc1N	-0.307% (inactive)
COc1cc(C(=S)N2CCOCC2)ccc1O	-13.2% (inactive)
O=C(c1c(Cl)cccc1Cl)N1CCN(c2cccc3[nH]ccc23)CC1	-6.91% (inactive)
Cc1cc(Cl)c2oc(C(=O)N(C)C(C)c3ccccn3)c(C)c2c1 (stereo not given)	50.1% (active)
COc1cccc(CNS(=O)(=O)c2csc(C(N)=O)c2)c1	9.09% (inactive)
CCNC(=S)NNC(=O)c1ccc2ncccc2c1	38% (inactive)
CCOCCCNc1c(CC)c(C)c(C#N)c2nc3ccccc3n12	-5.72% (inactive)

SMILES	inhibition
Cc1ccc(NC(=S)NC(=O)/C=C/c2ccc(Cl)cc2)cc1	13% (inactive)
CCc1cc2c(NC(Cc3ccccc3)C(=O)O)ncnc2s1 (stereo not given)	-7.1% (inactive)
C/C(=N/NC(=O)C1COc2ccccc2O1)c1ccco1 (stereo not given)	3.3% (inactive)
Cc1cccc(C(=O)N2CCCC(Nc3ccc(C(C)C)cc3)C2)n1 (stereo not given)	19.6% (inactive)
O=C(O)c1cc(S(=O)(=O)N(Cc2ccccc2)c2ccccc2)ccc1Cl	-7.94% (inactive)
COC(=O)c1ccc(CNC(=O)c2ccc3oc(C(C)C)nc3c2)cc1	71.8% (active)
COc1ccc(OC)c(CNC(=O)Cn2nc(C)c3c(C)n(-c4ccc(C)cc4)nc3c2=O)c1	26.2% (inactive)
CCOC(=O)c1csc(CCNC(=O)c2oc3c(Cl)cc(C)cc3c2C)n1	43.9% (inactive)
Oc1ccc(C2Nc3cccc4cccc(c34)N2)cc1	-4.55% (inactive)
CC1CCN(C(=O)c2ccc3c(c2)NC(=O)CN3)CC1	-6.93% (inactive)
CC(=O)OCc1cc2cc(C)ccc2[nH]c1=O	-8.28% (inactive)
C/C(=N\OCC(=O)Nc1ccc(Br)cc1)c1cccs1	40.3% (inactive)
CNC(=O)c1sc(NCc2ccccc2OC)nc1C	4.08% (inactive)
Cc1onc(C(=O)Nc2ccc3c(c2)OCO3)c1[N+](=O)[O-]	62.7% (active)
CC(C)(C)NC(=O)CSC(=Nc1ccccc1F)NC#N	33.9% (active)
COc1ccc2c(c1)C(c1cccs1)=NNC(c1cccnc1)=N2	39.6% (inactive)
CC1CCCC(C)N1/N=C/c1ccccc1OC(F)F (stereo not given)	-12.3% (inactive)
CN(CCc1ccccc1)c1ccc([N+](=O)[O-])cn1	-3.15% (inactive)
CCn1c(SCc2ccccc2)nc2cc(OC)c(OC)cc2c1=O	-6.05% (inactive)
CC1CCN(C(=O)C2CCN(S(=O)(=O)N3CCC4(CC3)OCCO4)CC2)CC1	-15.9% (inactive)

SMILES	inhibition
COc1cc(/C=C(\C#N)c2nc3c(s2)CC(C)CC3)ccc1O (stereo not given)	62.8% (active)
CS(=O)(=O)Nc1cccc(C2=NN(C(=O)c3cccc(F)c3)C(c3cccs3)C2)c1 (stereo not given)	-7.67% (inactive)
CCC1C/C(=C/c2cccs2)C(=O)/C(=C/c2cccs2)C1 (stereo not given)	-3.18% (inactive)
CN(C)c1cccc(C(=O)N2CCC(n3nccc3NC(=O)C3CCOC3)CC2)c1 (stereo not given)	-1.93% (inactive)
Cc1cc(/C=C2/C(=N)N3C(=NC2=O)SN=C3S(C)(=O)=O)c(C)n1-c1ccccc1	98% (active)
N#CCC(=O)N/N=C/c1ccc(SCC(=O)Nc2ccccc2)o1	17.4% (inactive)
Cc1ccc(-c2csc(N3CCN(c4cc5c(cc4Cl)nc(-c4ccncc4)n5CCOCCO)CC3)n2)cc1	-3.86% (inactive)
Cc1nn(C)c(Cl)c1CN1CCC(n2nccc2NC(=O)C2CCCC2)CC1	-4.44% (inactive)
Oc1ccc(Cl)cc1C1C=C(c2ccc3c(c2)OCO3)NC(c2ccc(F)c(Br)c2)N1 (stereo not given)	93.1% (active)
CN(CC(=O)NCc1ccc(Cl)cc1)S(=O)(=O)c1cccs1	45.6% (inactive)
O=S(=O)(c1ccccc1)N(Cc1cccc(F)c1)c1ccccc1	-4.98% (inactive)
CC(=O)CCC(=O)c1ccc2ccccc2c1	52.7% (active)
COc1ccc(C(CCN2CCOCC2)c2c(OC)cc(OC)c3c2OC(=O)CC3c2ccc(OC)cc2)cc1 (stereo not given)	-0.588% (inactive)
O=C(CN(C(=O)CCC(=O)Nc1nccs1)c1ccc(F)cc1)NCc1ccc2c(c1)OCO2	-6.5% (inactive)
CN(C)Cc1c(O)ccc2c(=O)c(-c3ccccc3Cl)coc12	2.96% (inactive)
Cc1nc2nc(SCC(=O)Nc3cccc(F)c3)[nH]c2cc1Br	6.55% (inactive)
CCC(Oc1ccccc1C)C(=O)Nc1ccc(S(=O)(=O)Nc2cc(C)on2)cc1 (stereo not given)	-4.41% (inactive)
O=C(c1cccc(Br)c1)N1CCN(C2=NS(=O)(=O)c3ccccc32)CC1	-5.51% (inactive)
CC(C)(C)OC(=O)N1CCC(C(=O)NNC(=O)c2ccc(Cl)cc2Cl)CC1	5.93% (inactive)
CCCCCNC(=O)Cc1ccc(OC)cc1	35.5% (inactive)
